PubChem BioAssay (Tox21)
Results filed as inconclusive are left out. A number with no mark means an inactive call. Calls of active or inactive are those of the source. Unless noted, calls follow the shape of the dose curve; as a rule, active = well fitted cell-killing curve with a large enough effect in the repeat runs (not every such curve was filed as active); inconclusive = weak or mixed curves, or effect the other way; inactive = no such curve, though single readings can be large or run the other way.

Molecular target: Bile acid receptor (Homo sapiens) (UniProt Q96RI1)
Assay: qHTS assay to identify small molecule agonists of the farnesoid-X-receptor (FXR) signaling pathway (AID 743220; active = well fitted activation curve with a large enough effect in the signal ratio in the repeat runs, not every such curve was filed as active; the % refers to the signal ratio)
Settings: HEK293T FXR-UAS-bla, beta-lactamase FRET ratio, 16 h; series mostly up to 62.6 µM
How it was run: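 FXR-UAS-bla HEK 293T cells carrying a UAS-driven beta-lactamase reporter were plated for 5 h at 37C/5% CO2, then exposed to DMSO-dissolved Tox21 10K compounds for 16 h at 37C. A LiveBLAzer B/G FRET substrate was loaded for 2 h at room temperature before fluorescence reading.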
% is scaled to controls: 0 for no effect and ±100 for the full control effect.

Chain of Bile acid receptor (Homo sapiens) (Q96RI1 whole entry, looked up): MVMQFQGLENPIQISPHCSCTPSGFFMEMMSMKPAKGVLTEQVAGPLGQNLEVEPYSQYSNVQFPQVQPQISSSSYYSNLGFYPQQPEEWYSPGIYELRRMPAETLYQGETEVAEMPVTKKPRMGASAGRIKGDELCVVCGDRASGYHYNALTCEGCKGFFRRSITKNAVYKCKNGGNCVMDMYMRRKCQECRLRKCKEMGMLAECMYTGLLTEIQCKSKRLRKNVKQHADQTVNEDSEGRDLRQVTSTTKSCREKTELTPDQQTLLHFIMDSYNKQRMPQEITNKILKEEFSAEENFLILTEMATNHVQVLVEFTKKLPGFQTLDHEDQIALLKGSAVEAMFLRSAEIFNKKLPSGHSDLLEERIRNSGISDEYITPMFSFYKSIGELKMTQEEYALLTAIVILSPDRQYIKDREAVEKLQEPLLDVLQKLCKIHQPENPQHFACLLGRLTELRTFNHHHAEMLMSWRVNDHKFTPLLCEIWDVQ

Q: Which outcome does the source give for `Nc1ccc(S(=O)(=O)Nc2ccccn2)cc1` here?
A: Its outcome is “inactive”.

Q: For `CCCCCC(=O)OCC`, which outcome is on record?
A: The outcome was “inactive”.

Q: With `CC(C)=CC(C)(C)C` as the molecule, how does the outcome read?
A: Its outcome is “inactive”.

Q: With `O=C1OC(=O)c2cc(Oc3ccc4c(c3)C(=O)OC4=O)ccc21` as the molecule, how does the outcome read?
A: The outcome was “inactive”.

Q: For `NS(=O)(=O)c1cc2c(cc1Cl)NC(C(Cl)Cl)NS2(=O)=O` (stereo not given), which outcome is on record?
A: Its outcome is “inactive”.

Q: Which outcome does the source give for `CCCCCCCCCCCCC1CO1` (stereo not given) here?
A: Its outcome is “inactive”.

Q: For `NS(=O)(=O)c1cc2c(cc1Cl)NC(CC1CCCC1)NS2(=O)=O` (stereo not given), which outcome is on record?
A: Its outcome is “inactive”.

Q: With `Cc1nc(C)nc(N2C[C@@H](C)N(c3ccnc([C@@H](C)O)n3)[C@@H](C)C2)n1` as the molecule, how does the outcome read?
A: Its outcome is “inactive”.

System: not listed separately
Assay: qHTS assay to identify small molecule antagonists of the farnesoid-X-receptor (FXR) signaling pathway - cell viability counter screen (AID 743221); also: nearly all actives have a fitted effect of over 50% in size
Settings: FXR-bla HEK293T viability, CellTiter-Glo luminescence, 16 h; series mostly up to 62.6 µM
How it was run: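 Compound effects on cell number were measured as CellTiter-Glo luminescence in HEK 293T cells expressing FXR-UAS-bla, after 16 h at 37 C with 50 uM CDCA (final).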

Q: With `C[Si]1(C)N[Si](C)(C)N[Si](C)(C)N1` as the molecule, how does the outcome read?
A: The outcome was “inactive”.

Q: For `Nc1ccc(S(=O)(=O)Nc2ccccn2)cc1`, which outcome is on record?
A: Its outcome is “inactive”.

Q: With `OC[C@@H](O)[C@H](O)[C@@H](O)[C@@H](O)CO` as the molecule, how does the outcome read?
A: The outcome was “inactive”.

Q: With `CCCCCC(=O)OCC` as the molecule, how does the outcome read?
A: The outcome was “inactive”.

Q: Which outcome does the source give for `Cc1cc(C)cc([N+](=O)[O-])c1` here?
A: Its outcome is “inactive”.

Q: For `FC(F)(F)/C(=N\OCC1OCCO1)c1ccc(Cl)cc1`, which outcome is on record?
A: The outcome was “inactive”.

Q: For `CC(C)=CC(C)(C)C`, which outcome is on record?
A: Its outcome is “inactive”.

Q: With `O=C1OC(=O)c2cc(Oc3ccc4c(c3)C(=O)OC4=O)ccc21` as the molecule, how does the outcome read?
A: Its outcome is “inactive”.

Q: For `CC(C)CCC(=O)CCC(C)C`, which outcome is on record?
A: The outcome was “inactive”.

Q: Which outcome does the source give for `CNC(=O)NC` here?
A: Its outcome is “inactive”.

Q: Which outcome does the source give for `C=CCOc1cc(Cl)ccc1C(=O)NCCN(CC)CC` here?
A: The outcome was “inactive”.

Q: With `CCCCCCCCCCCCC1CO1` (stereo not given) as the molecule, how does the outcome read?
A: The outcome was “inactive”.

Q: Which outcome does the source give for `CCOC(=O)OCC/C(SC(=O)OCC)=C(\C)N(C=O)Cc1cnc(C)nc1N` here?
A: Its outcome is “inactive”.

Q: With `C=CCCCCCCCCCCC` as the molecule, how does the activity change, negative = cytotoxicity read?
A: Its activity change, negative = cytotoxicity is 11.4% [at 5.95 µM].

Q: For `Cc1c(C(C)C)c(=O)n(-c2ccccc2)n1C`, which outcome is on record?
A: The outcome was “inactive”.

Q: Which outcome does the source give for `Cc1ccc2c(c1)c1c3n2CCNC3CCC1` (stereo not given) here?
A: The outcome was “inactive”.

Q: With `Nc1ccc(C(=O)OCC(O)CO)cc1` (stereo not given) as the molecule, how does the outcome read?
A: Its outcome is “inactive”.

Q: For `CC(=O)OC(C)c1ccccc1` (stereo not given), which outcome is on record?
A: Its outcome is “inactive”.

Q: With `Nc1cc(Cl)cc(S(=O)(=O)O)c1O` as the molecule, how does the outcome read?
A: The outcome was “inactive”.

Q: For `CCCCCCCCCCC`, which outcome is on record?
A: Its outcome is “inactive”.

Q: Which outcome does the source give for `CCOC(=O)CCc1ccccc1` here?
A: The outcome was “inactive”.

Q: With `CN=C(NC#N)NCCSCc1csc(N=C(N)N)n1` as the molecule, how does the outcome read?
A: Its outcome is “inactive”.

Q: Which outcome does the source give for `Cc1ccc(S(=O)(=O)NC(=O)NC2CCCCCCC2)cc1` here?
A: The outcome was “inactive”.

Q: For `NS(=O)(=O)c1cc2c(cc1Cl)NC(CC1CCCC1)NS2(=O)=O` (stereo not given), which outcome is on record?
A: The outcome was “inactive”.

Q: Which outcome does the source give for `NC(Cc1c[nH]c2ccccc12)C(=O)O` (stereo not given) here?
A: The outcome was “inactive”.

Q: Which outcome does the source give for `NCCc1ccn[nH]1` here?
A: Its outcome is “inactive”.

Q: With `Cc1nc(C)nc(N2C[C@@H](C)N(c3ccnc([C@@H](C)O)n3)[C@@H](C)C2)n1` as the molecule, how does the outcome read?
A: The outcome was “inactive”.
